For some assays here: Entries with a potency or affinity are not part of this list.
Experiments:
Parameters in all cases: scale not given: direction of the effect not stated beside the values
[1] = biological target: Protein translocase subunit SecA (Escherichia coli (strain K12)) (UniProt P10408); test: Assay to Identify E. coli SecA ATPase Inhibitors; format: functional; details: 30 µM
[2] = biological target: T1, Ubiquitin-activating enzyme e1, putative (Leishmania donovani (strain BPK282A1)) (UniProt E9BSI1); test: Leishmania donovani Ubiquitin Activating Enzyme (LdE1); format: functional; details: 30 µM
T1 sequence (whole entry): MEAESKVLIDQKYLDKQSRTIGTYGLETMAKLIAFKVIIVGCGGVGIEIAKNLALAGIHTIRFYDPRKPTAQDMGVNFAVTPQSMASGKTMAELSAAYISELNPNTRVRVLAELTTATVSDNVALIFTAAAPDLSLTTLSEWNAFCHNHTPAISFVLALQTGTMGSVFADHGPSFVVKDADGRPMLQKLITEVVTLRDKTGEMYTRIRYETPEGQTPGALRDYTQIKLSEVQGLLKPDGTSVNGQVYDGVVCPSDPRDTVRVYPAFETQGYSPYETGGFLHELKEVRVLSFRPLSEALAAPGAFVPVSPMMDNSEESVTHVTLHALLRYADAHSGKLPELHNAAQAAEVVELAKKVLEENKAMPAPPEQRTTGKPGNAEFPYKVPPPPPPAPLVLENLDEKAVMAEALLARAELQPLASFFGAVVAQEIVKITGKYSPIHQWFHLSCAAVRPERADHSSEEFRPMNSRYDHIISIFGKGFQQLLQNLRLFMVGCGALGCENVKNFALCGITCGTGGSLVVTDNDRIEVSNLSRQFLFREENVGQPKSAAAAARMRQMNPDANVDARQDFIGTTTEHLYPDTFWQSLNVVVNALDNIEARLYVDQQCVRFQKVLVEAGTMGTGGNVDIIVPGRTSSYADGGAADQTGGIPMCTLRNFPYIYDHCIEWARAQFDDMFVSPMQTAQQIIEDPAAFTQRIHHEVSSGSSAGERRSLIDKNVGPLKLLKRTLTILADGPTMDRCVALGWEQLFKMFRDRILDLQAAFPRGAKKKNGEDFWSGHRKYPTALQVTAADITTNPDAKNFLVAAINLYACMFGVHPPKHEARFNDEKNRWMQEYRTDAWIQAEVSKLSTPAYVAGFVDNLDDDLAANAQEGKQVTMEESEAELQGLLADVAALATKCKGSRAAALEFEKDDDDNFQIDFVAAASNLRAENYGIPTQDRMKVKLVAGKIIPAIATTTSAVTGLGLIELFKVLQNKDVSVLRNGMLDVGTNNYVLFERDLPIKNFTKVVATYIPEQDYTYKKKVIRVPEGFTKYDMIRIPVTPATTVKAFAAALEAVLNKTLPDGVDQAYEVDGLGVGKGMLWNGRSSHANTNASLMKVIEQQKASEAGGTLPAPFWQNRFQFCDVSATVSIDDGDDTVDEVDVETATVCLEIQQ

[3] = biological target: AMP-activated protein kinase, AMPK (Homo sapiens) (UniProt P54646+O43741+P54619+Q9UGJ0+Q9Y478+Q13131+Q9UGI9); test: AMP-dependent Kinase enzyme assay. An in vitro enzyme assay that detects ADP turnover that is directly proportional to AMPK activity. This uses naive AMPK that is activated during the assay with MK-8722; format: functional; details: 30 µM
[4] = biological target: Sialic acid-binding Ig-like lectin 9 (Homo sapiens) (UniProt Q9Y336); test: Hs-Siglec9 ALPHAscreen SOP 20170721; details: 10 µM
[5] = system: Trypanosoma cruzi; test: Trypanosoma cruzi phosphomannomutase and mannose-1-phosphate guanylyltransferase assay; format: functional; details: 10 µM
[6] = biological target: T2, Arginase-2, mitochondrial (Homo sapiens) (UniProt P78540); test: in vitro enzyme assay to detect the production of urea directly proportional to the activity of Arginase II; format: functional; details: 33.3 µM; note: in the data most compounds retested in dose-response had high values
T2 sequence (whole entry): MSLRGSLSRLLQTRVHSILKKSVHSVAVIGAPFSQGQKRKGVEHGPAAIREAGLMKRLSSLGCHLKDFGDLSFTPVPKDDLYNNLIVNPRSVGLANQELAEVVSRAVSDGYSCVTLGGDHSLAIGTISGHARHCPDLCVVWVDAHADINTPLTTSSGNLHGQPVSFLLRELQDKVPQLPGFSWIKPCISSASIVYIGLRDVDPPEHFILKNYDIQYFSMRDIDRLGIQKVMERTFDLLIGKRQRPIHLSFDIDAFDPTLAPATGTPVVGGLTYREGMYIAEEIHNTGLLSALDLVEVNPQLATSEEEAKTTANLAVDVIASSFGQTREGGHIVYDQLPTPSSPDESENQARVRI

[7] = biological target: T3, Proteasome subunit beta (Trypanosoma cruzi) (UniProt O96673); test: Trypanosoma cruzi proteasome chymotrypsin-like activity (TcProtChymo) assay.; note: in the data most compounds retested in dose-response had high values; format: functional; details: 9.37 µM
T3 sequence (whole entry): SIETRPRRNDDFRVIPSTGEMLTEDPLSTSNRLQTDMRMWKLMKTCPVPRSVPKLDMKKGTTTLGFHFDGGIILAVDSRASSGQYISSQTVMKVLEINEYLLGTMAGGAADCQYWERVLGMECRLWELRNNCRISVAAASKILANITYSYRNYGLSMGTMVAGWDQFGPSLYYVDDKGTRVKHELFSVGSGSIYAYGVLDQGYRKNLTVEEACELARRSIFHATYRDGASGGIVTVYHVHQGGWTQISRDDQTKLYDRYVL

[8] = species on record: Homo sapiens; test: To identify inhibition of the IFN signalling (Jak-Stat) pathway via expression of an eGFP reporter gene under the control of an IFN-stimulated response element (ISRE) containing MxA promoter.; format: functional; details: 30 µM
[9] = biological target: T4, Tyrosyl-tRNA synthetase, putative (Trypanosoma cruzi (strain CL Brener)) (UniProt Q4DSP6); test: Trypanosoma cruzi tyrosyl tRNA synthetase (TcYRS) _High Tyrosine SOP; format: functional; details: 30 µM; note: in the data most compounds retested in dose-response had high values
T4 sequence (whole entry): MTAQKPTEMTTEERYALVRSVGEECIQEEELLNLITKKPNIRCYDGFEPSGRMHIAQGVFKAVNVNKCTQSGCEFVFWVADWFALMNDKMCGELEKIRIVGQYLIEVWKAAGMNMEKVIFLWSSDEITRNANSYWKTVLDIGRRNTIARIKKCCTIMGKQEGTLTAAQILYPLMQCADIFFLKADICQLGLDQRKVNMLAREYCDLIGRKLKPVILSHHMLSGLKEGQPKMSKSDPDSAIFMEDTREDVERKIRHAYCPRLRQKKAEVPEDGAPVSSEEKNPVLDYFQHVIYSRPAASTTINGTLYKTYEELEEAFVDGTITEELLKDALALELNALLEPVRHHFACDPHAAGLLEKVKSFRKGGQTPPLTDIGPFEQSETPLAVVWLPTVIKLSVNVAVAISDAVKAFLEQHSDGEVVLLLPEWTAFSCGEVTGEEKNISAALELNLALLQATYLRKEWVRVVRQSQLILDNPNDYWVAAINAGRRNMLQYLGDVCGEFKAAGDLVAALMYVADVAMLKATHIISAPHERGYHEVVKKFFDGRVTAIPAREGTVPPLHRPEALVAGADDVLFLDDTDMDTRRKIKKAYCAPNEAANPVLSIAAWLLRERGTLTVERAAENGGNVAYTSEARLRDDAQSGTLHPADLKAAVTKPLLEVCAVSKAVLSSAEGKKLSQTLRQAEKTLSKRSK

[10] = biological target: T4, Tyrosyl-tRNA synthetase, putative (Trypanosoma cruzi (strain CL Brener)); test: Trypanosoma cruzi tyrosyl tRNA synthetase (TcYRS) SOP; format: functional; details: 30 µM
[11] = biological target: Chromo domain-containing protein 1 (Saccharomyces cerevisiae (strain ATCC 204508 / S288c) (Baker's yeast)) (UniProt P32657); test: ScCHD-1 Enzyme Inhibition Assay; format: functional; details: 30 µM; note: in the data most compounds retested in dose-response had high values
Sequence of Chromo domain-containing protein 1 (Saccharomyces cerevisiae (strain ATCC 204508 / S288c) (Baker's yeast)) (P32657 whole entry, the tested form may be a part): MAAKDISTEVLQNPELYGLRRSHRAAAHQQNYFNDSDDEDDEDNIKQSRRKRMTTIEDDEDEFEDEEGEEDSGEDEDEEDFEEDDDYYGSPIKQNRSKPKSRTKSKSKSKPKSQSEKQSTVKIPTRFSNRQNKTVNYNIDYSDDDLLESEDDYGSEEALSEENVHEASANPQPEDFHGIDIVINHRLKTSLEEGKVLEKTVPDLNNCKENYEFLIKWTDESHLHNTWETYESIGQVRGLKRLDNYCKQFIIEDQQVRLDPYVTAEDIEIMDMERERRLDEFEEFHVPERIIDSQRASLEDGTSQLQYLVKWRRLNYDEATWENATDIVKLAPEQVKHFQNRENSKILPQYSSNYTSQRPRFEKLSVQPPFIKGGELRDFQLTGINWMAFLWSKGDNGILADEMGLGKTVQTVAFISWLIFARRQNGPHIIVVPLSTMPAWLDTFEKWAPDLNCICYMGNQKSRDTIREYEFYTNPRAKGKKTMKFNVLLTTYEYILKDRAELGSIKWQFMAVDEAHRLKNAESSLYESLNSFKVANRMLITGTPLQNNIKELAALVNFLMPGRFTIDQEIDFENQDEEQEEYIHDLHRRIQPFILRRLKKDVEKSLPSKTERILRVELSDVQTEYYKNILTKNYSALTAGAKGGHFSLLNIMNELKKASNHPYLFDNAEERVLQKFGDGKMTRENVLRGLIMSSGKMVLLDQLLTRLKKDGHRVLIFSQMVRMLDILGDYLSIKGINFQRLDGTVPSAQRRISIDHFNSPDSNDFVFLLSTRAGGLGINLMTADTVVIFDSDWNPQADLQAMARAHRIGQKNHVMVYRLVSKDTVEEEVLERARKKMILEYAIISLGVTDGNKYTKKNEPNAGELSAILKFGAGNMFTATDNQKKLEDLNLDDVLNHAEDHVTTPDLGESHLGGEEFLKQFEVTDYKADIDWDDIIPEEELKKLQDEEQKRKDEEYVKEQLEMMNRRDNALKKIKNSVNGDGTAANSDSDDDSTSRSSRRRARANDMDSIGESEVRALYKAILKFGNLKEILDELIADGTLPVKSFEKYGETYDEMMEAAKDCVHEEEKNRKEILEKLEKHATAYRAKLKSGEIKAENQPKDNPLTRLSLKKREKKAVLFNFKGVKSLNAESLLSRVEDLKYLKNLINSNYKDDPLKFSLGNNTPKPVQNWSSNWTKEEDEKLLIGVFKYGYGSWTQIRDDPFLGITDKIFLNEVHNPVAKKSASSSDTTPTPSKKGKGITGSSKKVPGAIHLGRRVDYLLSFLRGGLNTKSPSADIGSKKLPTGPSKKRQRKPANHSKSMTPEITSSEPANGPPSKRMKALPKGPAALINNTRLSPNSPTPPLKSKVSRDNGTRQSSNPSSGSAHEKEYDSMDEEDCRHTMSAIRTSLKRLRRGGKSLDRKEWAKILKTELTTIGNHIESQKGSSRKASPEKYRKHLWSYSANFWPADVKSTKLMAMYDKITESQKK

Sequence of Sialic acid-binding Ig-like lectin 9 (Homo sapiens) (Q9Y336 whole entry): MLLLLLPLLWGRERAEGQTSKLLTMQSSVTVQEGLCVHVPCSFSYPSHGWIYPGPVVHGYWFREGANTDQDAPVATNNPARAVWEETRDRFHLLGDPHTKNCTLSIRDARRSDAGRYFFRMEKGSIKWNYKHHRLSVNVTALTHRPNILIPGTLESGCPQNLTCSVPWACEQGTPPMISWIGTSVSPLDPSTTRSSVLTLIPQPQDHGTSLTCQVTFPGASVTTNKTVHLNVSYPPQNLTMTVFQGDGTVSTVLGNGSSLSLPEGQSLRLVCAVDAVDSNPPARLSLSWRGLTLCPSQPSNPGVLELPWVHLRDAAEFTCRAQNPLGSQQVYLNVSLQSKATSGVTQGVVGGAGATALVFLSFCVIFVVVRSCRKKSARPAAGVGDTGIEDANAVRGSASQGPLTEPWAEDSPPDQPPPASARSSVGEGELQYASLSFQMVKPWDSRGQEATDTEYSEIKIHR
Sequence of Protein translocase subunit SecA (Escherichia coli (strain K12)) (P10408 whole entry): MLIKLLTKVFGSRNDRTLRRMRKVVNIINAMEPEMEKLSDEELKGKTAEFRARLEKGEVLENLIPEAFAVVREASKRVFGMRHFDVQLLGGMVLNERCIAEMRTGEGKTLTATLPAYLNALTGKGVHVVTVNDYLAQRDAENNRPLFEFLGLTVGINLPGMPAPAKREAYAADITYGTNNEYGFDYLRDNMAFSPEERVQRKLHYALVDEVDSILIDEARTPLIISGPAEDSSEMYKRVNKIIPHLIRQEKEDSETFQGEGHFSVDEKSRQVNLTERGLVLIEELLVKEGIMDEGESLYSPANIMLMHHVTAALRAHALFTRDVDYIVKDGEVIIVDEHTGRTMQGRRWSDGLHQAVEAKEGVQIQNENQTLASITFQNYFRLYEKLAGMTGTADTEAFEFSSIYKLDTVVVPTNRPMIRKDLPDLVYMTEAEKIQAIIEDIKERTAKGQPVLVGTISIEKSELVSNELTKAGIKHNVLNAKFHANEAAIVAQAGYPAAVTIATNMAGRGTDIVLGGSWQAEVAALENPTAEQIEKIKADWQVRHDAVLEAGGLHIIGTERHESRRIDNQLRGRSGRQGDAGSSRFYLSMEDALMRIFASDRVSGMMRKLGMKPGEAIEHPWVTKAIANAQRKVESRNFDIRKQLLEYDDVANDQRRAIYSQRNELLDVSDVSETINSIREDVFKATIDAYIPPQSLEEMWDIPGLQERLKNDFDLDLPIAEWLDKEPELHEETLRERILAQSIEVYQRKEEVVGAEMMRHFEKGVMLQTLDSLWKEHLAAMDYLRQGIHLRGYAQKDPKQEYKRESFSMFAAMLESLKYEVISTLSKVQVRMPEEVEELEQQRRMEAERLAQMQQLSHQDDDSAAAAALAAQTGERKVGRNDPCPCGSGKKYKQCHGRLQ

Structure (SMILES)	Percent Effect [1] [%]	Percent Effect [2] [%]	Percent Effect [3] [%]	Percent Effect [4] [%]	Percent Effect [5] [%]	Percent Effect [6] [%]	Percent Effect [7] [%]	Percent Effect [8] [%]	Percent Effect [9] [%]	Percent Effect [10] [%]	Percent Effect [11] [%]
O=C(O)c1cc(NS(=O)(=O)c2cccc(Cl)c2F)ccc1Cl	-7.65	2.6	4.08	1.53	-5.8	-2.13	5.57	23.4	-11.7	-12.2	-3.44
CCOc1ccccc1OC1CCN(C(=O)c2nc(=O)[nH][nH]2)CC1	-5.6	18.4	-5.81	1.22	10.5	-3.06	13.9	18.1	6.37	19.5	-9.11
Cc1n[nH]c(C2CN(CC(=O)NCc3ccco3)CCO2)n1 (configuration not stated)	-7.98	0	3.1	-5.39	-5.36	-2.6	6.8	24.6	-1.64	-3.7	-2.33
O=C(c1n[nH]c2c1CCN(Cc1nccs1)C2)N1CCCC1	-4.94	5.41	-4.39	22.5	4.4	0.744	8.33	-0.319	5.38	6.17	-10.3
O=C(c1ccccn1)N1CCn2cnc(COCC3CC3)c2C1	-2.21	0	3.19	4.7	-2.86	3.23	9.57	-0.697	-10.6	-16.7	-11
Cc1ccc(C(NC(=O)[C@H]2CC[C@@H](O)CC2)c2cccnc2)cc1C (some centres not stated)	-7.06	5.33	2.02	2.58	-1.07	4.17	8.2	-9.12	0.546	8.64	-6.38
CC(C)(N)CN1CCC(c2nnc(CN3CCCC3)n2C2CC2)CC1	-7.06	8	3.2	2.76	-0.0974	5.73	15.5	8.71	2.73	6.17	-4.27
CCn1cc(CN2CCCN(C(=O)c3sccc3C#N)CC2)cn1	-4.12	2.53	-2.86	-2.29	-1.04	-1.14	-7.94	-14	2.46	3.8	4.04
Cc1nc(CN2CCCN(CCOc3cccc(C#N)c3)CC2)no1	-0.969	13.2	-4.74	-2.13	-7.38	3.24	16.3	7.6	6.4	11.1	-9.28
COCCO[C@H]1CCN(C(=O)C2CCOCC2)[C@H]1Cc1ccncc1	-1.4	16	-6.31	-6.51	-3.94	-1.17	9.6	16.1	2.13	6.41	-2.62
COc1cccc(CN(C)Cc2ccc(C#N)cc2)c1OC	-2.85	-5.41	2.32	-6	0.586	-1.67	7.86	-3.25	4.95	-3.66	-5.17
COCCCN(C)C1CCCN(Cc2noc(C)n2)C1 (configuration not stated)	-1.35	2.7	-5.43	12.9	4.18	-0.554	-3.05	11.9	3.96	15.8	-1.13
CCc1nnc(CNCC2CCN(CC(O)c3ccccc3)CC2)o1 (configuration not stated)	-4.81	19	-3.87	-2.88	-2.15	-7.1	11.5	14	-2.08	12.7	-30.3
Cc1nc(CN2CCCC(NCCOc3ccccc3)C2)no1 (configuration not stated)	-2.53	2.53	-4.3	-3.12	-1.98	2.28	28.9	-12.5	2.46	-1.27	-6.02
COc1ccc(CNCCc2cc(F)cc3c2OCOC3)cc1O	-5.67	4.17	-9.01	0.774	-2.62	-0.883	4.74	2.67	3.16	5.13	-2.11
O=C(c1cc(C2CC2)[nH]n1)N1CCN(Cc2ccsc2)CC1	-5.68	21.6	-3.2	10.8	10.7	1.66	14	9.93	7.92	23.2	-1.29
CC(C)N(C)C(=O)C1=NOC2(CCN(C(=O)c3ccccn3)C2)C1 (configuration not stated)	3.88	2.74	-0.462	5.09	-5.95	-3.59	17.9	5.05	5.21	16.1	2.42
CNS(=O)(=O)c1cc(C(=O)NC2CCOc3ccccc32)cc(C)c1C (configuration not stated)	-6.38	-2.63	13.9	-3.37	-3.41	-4.73	8.53	-0.414	4.25	7.79	7.83
Cc1nccn1CCC1CCCCN1Cc1ccc(N(C)C)nc1 (configuration not stated)	-1.41	5.33	-3.72	-2.2	-6.91	4.69	21.4	9.79	0.546	11.1	-5.71
CCN1CC2(CC1=O)CN(Cc1cccs1)CCN(C(=O)C(C)C)C2 (configuration not stated)	-5.19	-5.41	2.9	-2.56	-2.73	-3.33	7.35	-3.43	4.95	11	4.59
Cc1cccc(OCCC(=O)N2CCCN(CC(N)=O)CC2)c1C	-3.47	17.7	-7.09	14.1	1.6	-3.42	4.34	-12.7	1.48	16.5	-5.52
CC(C)c1csc(C2CCCN(C(=O)Cn3ccccc3=O)C2)n1 (configuration not stated)	-2.92	2.63	1.07	-4.27	8.27	-1.92	3.68	10.9	0.49	9.76	-9.15

From ChEMBL document CHEMBL3988442, “University of Dundee, Small-Polar-MMV Screening Library” (2021)
